Assay results as given in PubChem BioAssay AID1159580 (chemical genetic matrix, 2015).
About 2,000 (36%) of roughly 5,500 compounds were called active. Another 18% or so got no clear call; they are omitted. Rule as the data show it: active = normalized growth mostly below about 0.91 (no sharp cut-off); inconclusive = no clear call, values can overlap the other calls; inactive = mostly above about 0.92. Some of the results follow.

Test: chemical genetic growth profiling, strain panel (AID 1159580);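 also: tested at 20 µM; growth read once vehicle control cultures reached saturation at 30 °C; 1 = growth at the plate median or of vehicle wells; lower values mean less growth of the strain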
Settings: S. cerevisiae deletion strains, growth OD

Measured: normalized growth

CC(=O)Nc1ccc(S(=O)(=O)c2ccc(NC(C)=O)cc2)cc1
inactive: locus YAL021C, strain ccr4, stronger effect = lower value 1.03 | locus YAL026C, strain drs2, stronger effect = lower value 1.02 | locus YAL030W, strain snc1, stronger effect = lower value 1.02 | locus YBL061C, strain skt5, stronger effect = lower value 1.02 | locus YBR009C, strain hhf1, stronger effect = lower value 0.997 | locus YBR023C, strain chs3, stronger effect = lower value 1.01 | locus YBR171W, strain sec66, stronger effect = lower value 1.02 | locus YBR231C, strain swc5, stronger effect = lower value 1.02 | locus YBR279W, strain paf1, stronger effect = lower value 1.01 | locus YCL011C, strain gbp2, stronger effect = lower value 1.01 | locus YCL016C, strain dcc1, stronger effect = lower value 0.995 | locus YCL069W, strain vba3, stronger effect = lower value 1.02 | locus YCR088W, strain abp1, stronger effect = lower value 1.01 | locus YDL005C, strain med2, stronger effect = lower value 1.01 | locus YDL040C, strain nat1, stronger effect = lower value 1.02 | locus YDR001C, strain nth1, stronger effect = lower value 1.02 | locus YDR069C, strain doa4, stronger effect = lower value 1.02 | locus YDR137W, strain rgp1, stronger effect = lower value 1.03 | locus YDR159W, strain sac3, stronger effect = lower value 0.97 | locus YDR195W, strain ref2 1.02 | locus YDR297W, strain sur2, stronger effect = lower value 1.01 | locus YDR334W, strain swr1, stronger effect = lower value 1.02 | locus YDR335W, strain msn5, stronger effect = lower value 1.01 | locus YDR392W, strain spt3, stronger effect = lower value 0.998 | locus YEL003W, strain gim4, stronger effect = lower value 1.02 | locus YEL037C, strain rad23, stronger effect = lower value 1.02 | locus YEL061C, strain CIN8 (second series), stronger effect = lower value 1.02 | locus YER015W, strain faa2, stronger effect = lower value 1.02 | locus YER016W, strain bim1, stronger effect = lower value 0.996 | locus YER111C, strain swi4, stronger effect = lower value 1.01 | locus YER155C, strain BEM2 (second series), stronger effect = lower value 1.04 | locus YFR010W, strain ubp6, stronger effect = lower value 1.01 | locus YGL167C, strain pmr1, stronger effect = lower value 1.01 | locus YGL173C, strain kem1, stronger effect = lower value 1.02 | locus YGL227W, strain vid30, stronger effect = lower value 1.01 | locus YGL240W, strain doc1, stronger effect = lower value 1.02 | locus YGL253W, strain hxk2, stronger effect = lower value 1 | locus YHR013C, strain ard1, stronger effect = lower value 1.03 | locus YHR027C, strain rpn1, stronger effect = lower value 1.01 | locus YHR030C, strain SLT2, stronger effect = lower value 1.07 | locus YHR079C, strain IRE1, stronger effect = lower value 1.09 | locus YHR142W, strain chs7, stronger effect = lower value 1.02 | locus YJL092W, strain hpr5, stronger effect = lower value 1 | locus YJL095W, strain BCK1 (second series), stronger effect = lower value 1.01 | locus YJL095W, strain BCK1, stronger effect = lower value 1.01 | locus YJL115W, strain asf1, stronger effect = lower value 1.02 | locus YJL129C, strain trk1, stronger effect = lower value 0.999 | locus YJL154C, strain vps35, stronger effect = lower value 1.02 | locus YJL164C, strain tpk1, stronger effect = lower value 1 | locus YJL166W, strain qcr8, stronger effect = lower value 1.02 | locus YJL187C, strain SWE1, stronger effect = lower value 1.01 | locus YJR066W, strain TOR1, stronger effect = lower value 0.988 | locus YKL160W, strain elf1, stronger effect = lower value 1.01 | locus YKR026C, strain gcn3, stronger effect = lower value 0.999 | locus YKR091W, strain srl3, stronger effect = lower value 1.01 | locus YLL001W, strain dnm1, stronger effect = lower value 1.01 | locus YLL026W, stronger effect = lower value 1.01 | locus YLL041C, strain sdh2, stronger effect = lower value 0.997 | locus YLR027C, strain aat2, stronger effect = lower value 1 | locus YLR113W, strain HOG1, stronger effect = lower value 0.972 | locus YLR221C, strain rsa3, stronger effect = lower value 0.987 | locus YLR258W, strain gsy2, stronger effect = lower value 1.02 | locus YLR262C, strain YPT6 (second series), stronger effect = lower value 1.04 | locus YLR320W, strain mms22, stronger effect = lower value 1.03 | locus YLR342W, strain FKS1, stronger effect = lower value 1.01 | locus YLR357W, strain rsc2, stronger effect = lower value 1.01 | locus YLR370C, strain arc18, stronger effect = lower value 1.01 | locus YLR384C, strain iki3, stronger effect = lower value 1.01 | locus YML120C, strain ndi1, stronger effect = lower value 1.03 | locus YMR058W, strain fet3, stronger effect = lower value 1.01 | locus YMR125W, strain sto1, stronger effect = lower value 1.01 | locus YMR129W, stronger effect = lower value 1.02 | locus YMR205C, strain PFK2, stronger effect = lower value 1.01 | locus YMR231W, strain pep5, stronger effect = lower value 1.01 | locus YNL071W, strain lat1, stronger effect = lower value 1.02 | locus YNL183C, strain NPR1, stronger effect = lower value 0.971 | locus YNL209W, strain ssb2, stronger effect = lower value 1.01 | locus YNL248C, strain rpa49, stronger effect = lower value 1.02 | locus YNL322C, strain KRE1 (second series), stronger effect = lower value 1.01 | locus YNR049C, strain mso1, stronger effect = lower value 1.01 | locus YOR001W, strain rrp6, stronger effect = lower value 1.02 | locus YOR070C, strain gyp1, stronger effect = lower value 1.01 | locus YOR080W, strain dia2, stronger effect = lower value 1.02 | locus YOR083W, strain WHI5, stronger effect = lower value 0.979 | locus YOR106W, strain vam3, stronger effect = lower value 1.02 | locus YOR231W, strain MKK1, stronger effect = lower value 1.05 | locus YOR265W, strain rbl2, stronger effect = lower value 1.01 | locus YOR270C, strain vph1, stronger effect = lower value 1.02 | locus YOR290C, strain snf2, stronger effect = lower value 1.01 | locus YPL051W, strain arl3, stronger effect = lower value 1.01 | locus YPL078C, strain atp4, stronger effect = lower value 1.02 | locus YPL106C, strain sse1, stronger effect = lower value 1.02 | locus YPL240C, strain hsp82, stronger effect = lower value 1 | locus YPL256C, strain CLN2, stronger effect = lower value 1.08
